Screening results as filed in PubChem.
NCOA1 inh = human NCOA1 inhibition; Q15788; HEK293 GAL4-SRC1 luciferase reporter, luminescence; inhibition, % at 3.6 µM; 0.12% of 360,000 active; AID 588354;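 active means inhibition above the campaign mean plus 3 SD, with each screening campaign given its own cutoff, cut at about 60% in these data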;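 further: 0% = DMSO treated cells and 100% = gossypol at 36 µM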
NR5A2 inv ag = inverse agonists of human LRH-1 (NR5A2) | HEK293T StAR-luciferase reporter, LRH-1 transfected, 24 h | inhibition, % at 3.6 µM | 0.13% of 360,000 active | AID 602396;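 active means inhibition above the mean inhibition of all tested compounds plus 3 SD, cut at about 73% in these data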;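 further: 0% = DMSO wells and 100% = reporter-only cells lacking LRH-1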
SRC3 inh = inhibitors of human steroid receptor coactivator 3 (SRC3). Q9Y6Q9. HEK293 GAL4-SRC3 luciferase reporter, luminescence. inhibition, % at 3.6 µM. 0.17% of 360,000 active. AID 588352;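 active means inhibition above a per-campaign cutoff, the mean of all compounds plus 3 SD, cut at about 60% in these data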;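 further: 0% = DMSO-treated cells and 100% = gossypol-treated cells at 36 µM; higher means less SRC3-driven luciferase light from the GAL4 reporter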
GalR3 antagonist = antagonists of human GalR3 | HEK293 GalR3-CNG cAMP membrane potential fluorescence; galR3 body fused to GalR1 C-terminus | inhibition, % at 3 µM | 0.44% of 360,000 active | AID 651719;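 active means inhibition above the screen-wide average plus 3 SD, cut at about 13% in these data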;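 further: forskolin and galanin both at EC90 stimulate the cells; cAMP rise reported by CNG channel membrane potential dye signal; 0% = forskolin plus galanin with DMSO and 100% = forskolin alone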
Target sequence (O60755 1-299 limits assumed): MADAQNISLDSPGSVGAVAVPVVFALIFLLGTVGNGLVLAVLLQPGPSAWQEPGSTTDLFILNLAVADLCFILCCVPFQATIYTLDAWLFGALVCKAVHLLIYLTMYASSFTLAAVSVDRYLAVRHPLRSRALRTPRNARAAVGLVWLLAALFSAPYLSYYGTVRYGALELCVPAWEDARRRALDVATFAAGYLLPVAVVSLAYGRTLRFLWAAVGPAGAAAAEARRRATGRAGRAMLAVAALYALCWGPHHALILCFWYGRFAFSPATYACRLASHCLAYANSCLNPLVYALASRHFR
SRC2 inh = inhibits human steroid receptor coactivator 2; inhibition, % at 9 µM; 0.17% of 370,000 active; HEK293 GAL4-SRC2 luciferase reporter, luminescence; Q15596;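 active means inhibition above the mean inhibition of all tested compounds plus 3 SD, set per campaign, cut at about 52% in these data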;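 further: 0% = DMSO treated cells and 100% = cells given Gossypol at 36 µM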
COUP-TFII inh = blocks human COUP-TFII nuclear receptor | HEK293T NGFI-A luciferase reporter, luminescence | 0.7% of 370,000 active | inhibition, % at 8.6 µM | P24468;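 active means inhibition above a per-plate cutoff, mean inhibition of test wells between control levels plus 3 SD, cut at about 38% in these data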;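 further: cells cotransfected with COUP-TFII expression vector driving the NGFI-A reporter; 0% = median of COUP-TF2 test wells and 100% = reporter-only cells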
VP16 Luc counter = VP16 inhibition counter-screen for COUP-TFII; shares compounds with COUP-TFII inh; HEK293 Gal4-VP16 luciferase reporter, luminescence; inhibition, % at 8.5 µM; 25% of 2,500 active; in the data active means inhibition above about 13%
COUP-TFII conf = confirmation of human COUP-TFII (NR2F2) inhibitors; shares compounds with COUP-TFII inh; HEK293 NGFI-A luciferase reporter, luminescence; inhibition, % at 8.5 µM; 45% of 2,500 active; AID 687008;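 active means mean inhibition over three repeats above a set limit taken from the earlier primary screen, cut at about 38% in these data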;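 further: 100% = cells given the luciferase reporter alone without the COUP-TF2 vector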
The depositor's hits bear a star; · = not tested or not shown. Shown are actives, neighbours in structure and some others; about 1.1% of the full set was active somewhere.

SMILES	NCOA1 inh	NR5A2 inv ag	SRC3 inh	GalR3 antagonist	SRC2 inh	COUP-TFII inh	VP16 Luc counter	COUP-TFII conf
Cc1ccc(S(=O)(=O)N2CCN(c3ncnc4sccc34)CC2)cc1C	33	27	0	-4	21	43*	-3	24
C=CCCC1CN(CC=C)S(=O)(=O)c2c(F)cccc2O1 (stereo unspecified)	·	·	·	-7	-6	1	·	·
COc1cccc(OC)c1NC(=O)OC1CCC12CCC(c1ccccc1)CC2 (stereo unspecified)	·	·	·	·	·	-5	·	·
Cn1c(=O)c2[nH]c(CCCCCCCCc3nc4ccccc4[nH]3)nc2n(C)c1=O	23	15	28	-7	27	69*	11	58*
COc1cc(CNCc2ccncc2)cc(Br)c1OCc1ccccc1F	8	30	8	-8	24	46*	3	28
c1ccc(-c2nc(-c3ccncc3)no2)cc1	-75	-90	-56	-4	-66	-42	·	·
O=C(Nc1ccc(-c2nc3ccccc3o2)c(O)c1)c1cc(-n2cnnc2)ccc1Cl	18	21	21	-3	27	44*	-8	17
CCCN(CC(=O)Nc1ccccc1OC)C(=O)c1ccc2c(c1)NC(=O)C(C)S2 (stereo unspecified)	-8	-3	25	-1	-14	-14	·	·
Cc1ccc(-n2ncc3c(N4CCCC4)ncnc32)c(C)c1	-51	-84	-41	-2	-95	-39	·	·
Cc1cccc(Oc2cc(NC(=O)c3ccccc3)cc([N+](=O)[O-])c2)c1	12	35	23	-9	30	50*	-6	26
Cn1c(Cc2cccs2)nnc1SCC(=O)Nc1ccc2cn[nH]c2c1	·	·	·	·	11	42*	-13	5
CN(C)c1ccc(C(=O)/C=C/c2ccccc2)cc1	-94	-157	-60	-7	-60	-50	·	·
CCOC(=O)COc1ccc(C(C)c2ccc(NC(=O)OC(C)(C)C)cc2)cc1 (stereo unspecified)	·	·	·	·	0	-16	·	·
Cc1ccc(C#N)c(SCc2nnc(-c3ccc(Cl)cc3)o2)n1	69*	72	75*	0	54*	77*	45*	89*
CC(=O)Nc1ccc(Nc2cc(C)nc3c(-c4ccccc4)cnn23)cc1	24	16	28	-5	37	42*	-17	43*
CCCCN(C(C)=O)c1ccc2c(c1)C1CC2CCN1C(=O)OCc1ccccc1 (stereo unspecified)	16	14	23	-10	17	55*	1	39*
O=S(=O)(c1cc(C(F)(F)F)ccc1Cl)N1CCN(c2ncnc3ccccc23)CC1	17	32	19	12	34	42*	15*	60*
COC(=O)C[C@@H]1CC[C@H]2[C@@H](COc3ccc(NC(=O)Nc4ccccc4C)cc3C(=O)N2C)O1	·	·	·	·	0	-23	·	·
COc1cc(C(=O)NC2CCCCN(Cc3cccc(C(F)(F)F)c3)C2=O)cc(OC)c1OC (stereo unspecified)	·	·	·	·	8	26	·	·
COc1cc(C[C@@H]2C(=O)OC[C@H]2Cc2ccc(OC)c(OC)c2)ccc1O	22	43	20	102*	17	70*	0	57*
COc1cc(/C=N\NC(=O)c2ccc(-c3ccccc3)cc2)cc(OC)c1O	-12	6	-11	5	-33	-8	·	·
CCc1ccc(CCNC(=O)OC2CC3CC2[C@H]2CCCCN2[C@H]3Cc2ccccc2)cc1 (stereo partly specified)	·	·	·	·	8	11	·	·
COc1ccc(C(=O)OCCN2CCN(C3CN(Cc4cn(Cc5cccc(C)c5)nn4)S(=O)(=O)C3)CC2)cc1OC (stereo unspecified)	·	·	·	·	16	47*	-12	10
COc1ccccc1N1CCN(C(=O)c2cc3c(C)nc4ccccc4c3o2)CC1	-8	6	11	-2	17	42*	-4	12
Cc1ccnc(N2C(=O)c3cccc4c([N+](=O)[O-])ccc(c34)C2=O)c1	-22	17	4	10	-83	-13	·	·
SMILES	NCOA1 inh	NR5A2 inv ag	SRC3 inh	GalR3 antagonist	SRC2 inh	COUP-TFII inh	VP16 Luc counter	COUP-TFII conf
COc1ccc(CN2C(=O)N3Cc4ccc(C)cc4C3CS2(=O)=O)cc1 (stereo unspecified)	·	·	·	·	23	-8	·	·
O=C(OCC#CCSc1nnc(-c2cccc3ccccc23)o1)c1cccc(C(F)(F)F)c1	·	·	·	·	·	-12	·	·
Cc1cc(C)cc(N(CC(=O)NC2CCC(C)CC2)S(=O)(=O)c2ccc(Br)s2)c1 (stereo unspecified)	·	·	·	·	-21	-8	·	·
CCc1nnc2n1N=C(c1ccc(Br)cc1)CS2	3	-14	-4	-11	4	10	·	·
COc1ccc(CNC(=O)C(=O)c2cn(CC(=O)N3CCOCC3)c3ccccc23)cc1	-8	-23	-43	-7	8	1	·	·
CCOC(=O)[C@]12CCCCC/C=C\1N(Cc1ccc(OC)cc1)C(=O)[C@H]2CC(=O)NCc1cccs1	·	·	·	·	-21	7	·	·
O=C(Sc1cccc2cccnc12)c1ccccc1Br	-221	64	-104	-10	-59	30	·	·
COC(=O)c1c(-c2ccc(N(C)C)cc2)sc2ccc(OC)cc12	0	28	-16	2	61*	57*	24*	49*
Cc1nc2ccc(S(=O)(=O)NCC(=O)N(C)Cc3ccccc3Cl)cc2s1	·	·	·	·	1	6	·	·
CC(=O)N1CCc2cc(S(=O)(=O)NC3CCN(C(=O)OCc4ccccc4)CC3)ccc21	·	·	·	·	18	61*	-11	20
O=C(N[C@H](C(=O)N1CCC[C@H]1C(=O)NCCc1ccccc1Cl)c1ccccc1)c1ccco1	·	·	·	-6	-9	12	·	·
CCN(Cc1ccccc1)C(=O)C1C2C=CC3(CN(Cc4ccccc4)C(=O)C13)O2 (stereo unspecified)	·	·	·	·	-8	-3	·	·
COc1ccc(CN(C)C(=O)/C=C/c2ccc(S(=O)(=O)N3CCCCCC3)cc2)cc1	-9	10	18	-9	13	38*	10	27
O=C(NCC(c1ccccc1)c1ccccc1)[C@H](Cc1c[nH]c2ccccc12)NC1(C(=O)NC2CCCCC2)CCCCCC1	·	·	·	·	·	2	·	·
Cc1ccc(-n2c(-c3ccc(Br)cc3)c[n+]3c2CCc2ccc4cccnc4c2-3)cc1	75*	100*	83*	-2	-16	88*	33*	89*
C=CCN1C[C@@H](COCc2ccccc2)OCCS1(=O)=O	·	·	·	-2	-7	-8	·	·
CCn1c(C)cc(C(=O)CN2C(=O)c3ccccc3S2(=O)=O)c1C	52	45	47	-9	34	41*	41*	72*
CCc1ccc(-c2nc(CN3CCCC(C(=O)NCCc4ccc(OC)c(OC)c4)C3)c(C)o2)cc1 (stereo unspecified)	-31	-5	-10	-9	28	49*	3	14
Cc1cc(C2=NNC(=NC3CC3)SC2)c(C)n1-c1ccccc1	84*	77*	86*	-5	80*	52*	71*	106*
COc1cccc(CNc2nc(NCC3CC3)nc3ccsc23)c1	17	24	4	-8	6	43*	-1	20
